Screening results from PubChem BioAssay.
Most compounds without a hit are left out; they make up all but 1% or so of the library.
MEX-5 binding: C. elegans MEX-5 TCR-2 RNA binding activity; Q9XUB2; MEX-5/FITC-TCR2 RNA binding, fluorescence polarization; stronger effect = lower value; activity score (negative = inhibition of binding), % at 10 µM; 300,000 compounds, 0.38% hits; AID 1832;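 active = inhibition past about -25% in most replicates, and total fluorescence under double the plate's negative control median, limit read from the data; inconclusive = replicates evenly split on the limit, or fluorescence at least double controls; inactive = too little inhibition in most replicates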
Target sequence (Q9XUB2 whole entry, looked up): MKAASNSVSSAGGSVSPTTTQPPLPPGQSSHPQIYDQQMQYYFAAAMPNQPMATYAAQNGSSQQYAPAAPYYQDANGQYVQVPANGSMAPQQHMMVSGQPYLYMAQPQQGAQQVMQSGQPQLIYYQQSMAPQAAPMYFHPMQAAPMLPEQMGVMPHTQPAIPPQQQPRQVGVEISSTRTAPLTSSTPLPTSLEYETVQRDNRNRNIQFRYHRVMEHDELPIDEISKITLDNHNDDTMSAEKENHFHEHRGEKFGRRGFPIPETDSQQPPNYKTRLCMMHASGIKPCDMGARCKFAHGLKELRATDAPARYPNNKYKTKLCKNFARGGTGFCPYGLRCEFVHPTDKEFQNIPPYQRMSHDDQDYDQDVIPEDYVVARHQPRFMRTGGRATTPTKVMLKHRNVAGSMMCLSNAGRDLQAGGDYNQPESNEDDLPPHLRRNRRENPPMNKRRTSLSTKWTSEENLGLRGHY
ZTA DNA inh: ZTA (EBV) inhibition in EBNA-1 counter-screen. P03206. ZTA-DNA binding, fluorescence polarization. inhibition, % at 11 µM. 320,000 compounds, 0.15% hits. AID 2234; in the data active = inhibition above about 33%
Target sequence (P03206 whole entry, looked up): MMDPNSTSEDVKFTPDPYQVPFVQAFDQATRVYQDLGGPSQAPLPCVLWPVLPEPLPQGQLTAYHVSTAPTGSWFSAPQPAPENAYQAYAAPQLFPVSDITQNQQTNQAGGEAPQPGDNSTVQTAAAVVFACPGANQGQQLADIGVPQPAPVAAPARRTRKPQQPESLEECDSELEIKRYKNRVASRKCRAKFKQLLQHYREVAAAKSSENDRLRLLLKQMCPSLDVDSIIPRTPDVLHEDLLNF
EBNA-1 inh: blocks EBNA-1 binding to DNA; 300,000 compounds, 0.34% hits; inhibition, % at 14.8 µM; EBNA-1 DNA binding, fluorescence polarization; in the data active = inhibition above about 28%
EBV gp42 inh: EBV gp42 inhibition | Q1HVG2 | Fluorescence polarization binding assay, mP read-out | inhibition, % (tested at 21.74 µM) | 220,000 compounds, 0.42% hits | AID 1085; in the data active = inhibition above about 50%
Each line names hits and unclear results; the compound was inactive in the other large screens.

CCCCN1C(=O)/C(=C2/Sc3ccc(OC)cc3N2CC)SC1=S	MEX-5 binding -25.7 (no result: EBV gp42 inh)
O=C(NCCCn1ccnc1)c1ccc2c(c1)OCCO2	EBV gp42 inh 90.2
O=C(OC1CCCCC1)c1ccc2c(c1)C1C=CCC1C(C(=O)O)N2 (stereo not given)	EBV gp42 inh 88 (no result: MEX-5 binding, ZTA DNA inh, EBNA-1 inh)
CCOc1ccc(CNc2ccc(N3CCN(Cc4ccccc4)CC3)cc2)cc1	none (no result: EBV gp42 inh)
CC(=O)C1=C(c2ccccc2)NC(=O)NC1c1ccc(O)c(O)c1 (stereo not given)	MEX-5 binding -28.8
COc1ccc(C)cc1NC(=O)CN1C(=O)COc2ccc(C)cc21	none (no result: EBV gp42 inh)
CCCCn1c(N)c(N(CCOC)C(=O)C2CCN(C(=O)c3ccc(F)cc3)CC2)c(=O)[nH]c1=O	none (no result: EBV gp42 inh)
O=C(CCn1c(=O)oc2ccc(Cl)cc21)NCCCN1CCOCC1	none (no result: EBV gp42 inh)
COc1ccc(CC(=O)Nc2ccc(F)c(Cl)c2)cc1S(=O)(=O)N1CCOCC1	none (no result: MEX-5 binding, EBNA-1 inh, EBV gp42 inh)
Cc1cccc(N2C(=O)C(O)=C(C(=O)c3cccs3)C2c2ccc(F)cc2)n1 (stereo not given)	none
O=C(CNS(=O)(=O)c1ccccc1)OCC(=O)c1c[nH]c2ccccc12	none (no result: MEX-5 binding, EBNA-1 inh, EBV gp42 inh)
CN(C)C(=O)c1cc(C(=O)c2c(F)cccc2F)c[nH]1	none (no result: EBV gp42 inh)
Nc1cc(C(=O)O)c(N)c2c1C(=O)c1ccccc1C2=O	MEX-5 binding -101, ZTA DNA inh active, EBNA-1 inh 146, EBV gp42 inh 119
CC(=O)N(C)c1ccc(N=NC2C(=O)N(C(N)=S)N=C2C)cc1 (stereo not given)	MEX-5 binding -25.6 (no result: EBV gp42 inh)
CC(Oc1ccc(Cl)cc1)C(=O)NCC1CCCO1 (stereo not given)	none (no result: EBV gp42 inh)
CC1=C(C#N)c2nc(N)c(C#N)c(C)c2/C1=C\c1ccc(-c2ccccc2C(=O)O)o1	MEX-5 binding -52 (no result: ZTA DNA inh, EBNA-1 inh)
CCOC(=O)/C(=C/c1ccc(N2CCC(c3ccccc3)=N2)cc1)C(C)=O	MEX-5 binding -33, EBV gp42 inh 156 (no result: ZTA DNA inh, EBNA-1 inh)
CC1=NN(C(N)=S)C(=O)C1N=Nc1c(Cl)cc([N+](=O)[O-])cc1Cl (stereo not given)	MEX-5 binding -31.0 (no result: EBV gp42 inh)
C#CCOC(=O)/C(=C/C=C/c1ccccc1)NC(=O)c1ccccc1	EBV gp42 inh 61
Cc1cccc(NC(=O)CCC(=O)N2CCOCC2)n1	none (no result: MEX-5 binding, EBNA-1 inh, EBV gp42 inh)
COc1cc(CNc2ccc(N3CCCC3)cc2)cc(Cl)c1OC	ZTA DNA inh 127.4, EBNA-1 inh 110.7
CCOc1ccc(N=C2NC(=O)S/C2=C\c2ccc(N(C)C)cc2)cc1	MEX-5 binding inconclusive, EBV gp42 inh 54
COc1ccccc1C(=O)NC(=O)COC(=O)C1(C)CC1(Cl)Cl (stereo not given)	none (no result: EBV gp42 inh)
COC(=O)c1cc2n3ccccc3c(C)c(-c3ccccc3)c-2c1C(=O)OC	MEX-5 binding inconclusive, EBV gp42 inh 103.5
CC1(C)C(=O)Nc2ccccc2N1C(=O)COC(=O)CNS(=O)(=O)c1ccc(F)c(F)c1F	none (no result: MEX-5 binding, EBNA-1 inh, EBV gp42 inh)
CCOC(=O)c1ccc(NC(=O)CN2C(=O)CN(C(C)=O)C2=S)cc1	none (no result: EBV gp42 inh)
O=C(O)c1cc(Cl)ccc1-c1ccc(/C=C/c2cc(C(F)(F)F)[nH]c(=O)n2)o1	MEX-5 binding inconclusive, ZTA DNA inh 53, EBNA-1 inh 43
CC1=C(C#N)C(=O)NC(=O)/C1=C\c1ccc(-c2ccc(C)cc2[N+](=O)[O-])o1	none (no result: ZTA DNA inh, EBNA-1 inh)
Cc1ccc(C)n1-c1cc(S(=O)(=O)N2CCOCC2)ccc1N1CCCC1	EBV gp42 inh 96
Cc1cccc(NC(=O)c2ccccc2NC(=O)c2ccco2)c1	none (no result: EBV gp42 inh)
COc1ccc2ccccc2c1C(O)c1nccn1C (stereo not given)	EBV gp42 inh 60
Cc1cnc(CNC(=O)CC2C(=O)NCCN2Cc2cccc(F)c2F)cn1 (stereo not given)	none (no result: EBV gp42 inh)
CC(=O)OCCN(CCCn1c(-c2ccncc2)nc2ccccc21)c1nc(CN2CCCCC2)cs1	none (no result: EBV gp42 inh)
CCCCCN(C(=O)CCC(=O)OCc1ccc(Cl)cc1Cl)c1c(N)n(CCCC)c(=O)[nH]c1=O	none (no result: EBV gp42 inh)
O=C(N/N=C/c1ccc([N+](=O)[O-])o1)c1cc2ccccc2o1	none
O=C(CSc1nc(-c2ccc(F)cc2)nc2ccc(F)cc12)Nc1cccc(C(=O)O)c1	none
CC1C/C(=C\c2cccnc2)C(=O)/C(=C/c2cccnc2)C1 (stereo not given)	ZTA DNA inh 44.3 (no result: MEX-5 binding)
c1ccc(-c2nnc(-c3ccccn3)s2)nc1	none
O=C(O)c1ccccc1-c1ccccc1C(=O)Nc1ccc(F)cc1	none (no result: EBV gp42 inh)
CN(C)c1ccc(NC(=O)N2CCOCC2)cc1	ZTA DNA inh 61.7, EBNA-1 inh 49.8
C=CCn1c(=O)[nH]c2nc3cc(N=CN(C)C)c(C)cc3nc2c1=O	MEX-5 binding -51, EBV gp42 inh 118
CC(C)c1nnc(N2C(=O)C(O)=C(C(=O)c3cccs3)C2c2ccccc2)s1 (stereo not given)	MEX-5 binding -66, EBV gp42 inh 126 (no result: ZTA DNA inh, EBNA-1 inh)
O=C(N/N=C/C=C/c1ccc([N+](=O)[O-])cc1)c1cccs1	MEX-5 binding -72
Cc1ccc(OCC(=O)NNC(=O)C2CC(=O)N(c3ccc4c(c3)OCCO4)C2)cc1 (stereo not given)	none (no result: EBV gp42 inh)
O=C(NC1CC1)C1CCN(C2CCN(C(=O)c3c(F)cccc3Cl)CC2)CC1	none (no result: EBV gp42 inh)
Nc1nc(N)nc(-c2ccccn2)n1	none
CCCCn1c(O)c(/C=C2\C=Nc3ccccc32)c(=O)[nH]c1=O	MEX-5 binding -31 (no result: EBV gp42 inh)
COc1ccc(NC(=O)c2cc(S(=O)(=O)N3CCc4ccccc43)cn2C)c(OC)c1	none (no result: EBV gp42 inh)
COc1cccc(C(=O)NCCS(=O)(=O)N(C)Cc2ccccc2)c1	none (no result: EBV gp42 inh)
COc1cc2[nH]c(=O)n(C3CCCCC3)c(=O)c2cc1OC	none
Cc1cc(/C=C2/SC(=S)N(c3cccc(C(F)(F)F)c3)C2=O)c(C)n1-c1cccnc1	none (no result: EBV gp42 inh)
COc1cc(F)c(C(=O)NC(C)(C)CO)cc1OC	none (no result: EBV gp42 inh)
CC(=O)C1=C(C)NC(SCC(=O)c2ccc(-c3ccccc3)cc2)=C(C#N)C1c1cccnc1 (stereo not given)	EBNA-1 inh 36 (no result: MEX-5 binding)
CC(=O)c1ccc(-c2ccc(C(=O)NC3CC(C)(C)NC(C)(C)C3)o2)cc1	none (no result: EBV gp42 inh)
O=C(O)c1ccccc1N/N=C/c1c(Sc2nnnn2-c2ccccc2)nc2ccccn2c1=O	MEX-5 binding -25.6
CC(C)(C)c1ccc(C(=O)Nc2cccc3ncccc23)cc1	MEX-5 binding -74.1 (no result: EBV gp42 inh)
COCC(=O)N1CCC(Oc2ccc(C(=O)N3CCCCC3COC)cc2)CC1 (stereo not given)	none (no result: EBV gp42 inh)
Cc1ccc2[nH]c(=O)c(CN(Cc3cccs3)Cc3nnnn3Cc3ccccc3)cc2c1	none
CCN1/C(=C/C=C/c2oc3ccc4ccccc4c3[n+]2CC)Oc2ccc3ccccc3c21	EBNA-1 inh 29, EBV gp42 inh 162
Cc1ccc(S(=O)(=O)N2CCCC(C(=O)Nc3cccnc3)C2)cc1 (stereo not given)	none
O=C(Cc1ccc(S(=O)(=O)N2CCOCC2)s1)N1CCN(c2cccc(C(F)(F)F)c2)CC1	none (no result: EBV gp42 inh)
CC1CN(c2nc3ccccc3nc2C(C#N)C(=O)NCc2ccc3c(c2)OCO3)CC(C)O1 (stereo not given)	EBV gp42 inh 70.7
O=C1N=C(N2CCCCC2)S/C1=C/C1=Cc2ccccc2OC1	MEX-5 binding -43
